How the values were obtained:
Assay type in all cases: functional
[1] = tested on: Plasmodium falciparum; assay: GSK_TCMDC: Inhibition of Plasmodium falciparum 3D7 in whole red blood cells, using parasite LDH activity as an index of growth. Test compounds present at 2uM
[2] = tested on: Plasmodium falciparum; assay: GSK_TCMDC: Inhibition of Plasmodium falciparum Dd2 in whole red blood cells, using parasite LDH activity as an index of growth. Test compounds present at 2uM
[3] = tested on: HepG2; assay: GSK_TCMDC: Percent inhibition of human HepG2 cell line. Test compounds present at 10uM.

SMILES | Inhibition [1] | Inhibition [2] | Inhibition [3]
CS(=O)(=O)Nc1ccc2c(C3CCN(CCC4CCN(C(=O)/C=C/c5ccc(Cl)c(Cl)c5)CC4)CC3)c[nH]c2c1 | 99% | 63% | 35%
Cc1c(C)n(C2CCCC2)c2ncnc(OC3CCN(CC(=O)NCC4CC4)CC3)c12 | 89% | 89% | 20%
COc1ccc(NC(=O)CCNc2cc(C)nc(NCCc3ccccc3)n2)cc1.O=C(O)C(F)(F)F | 85% | 0% | 3%
CCCC(=O)Nc1ccc(OCCN(Cc2ccccc2OC(F)(F)F)c2ccc(C(F)(F)F)c(C#N)c2)cc1 | 85% | 97% | 0%
Oc1cc2c(cc1CN1CCN(Cc3cccs3)CC1)CCC2 | 99% | 91% | 10%
CN1CCc2cc(CN3CC4(C)CC3CC(C)(C)C4)c(O)cc2C(c2ccccc2)C1.Cl (stereo not given) | 98% | 88% | 0%
O=C(/C=C/c1ccc(Cl)c(Cl)c1)NCCCCN1CCCN(C(=O)Nc2ccc(F)c(Cl)c2)CC1 | 87% | 2% | 69%
CN1CCCN(Cc2cccc(-c3ccc(NC(=O)c4cccc(Cl)c4)cc3)c2)CC1.O=C(O)C(F)(F)F | 90% | 10% | 34%
O=C(O)C(F)(F)F.c1ccc(CN2CCC(NCc3ccccc3-c3ccc(CNC4CCCC4)cc3)CC2)cc1 | 100% | 33% | 38%
COc1cc(NC(=O)NC(CCN2CCC3(CCc4ccccc43)CC2)c2ccc(Cl)c(Cl)c2)cc(OC)c1OC (stereo not given) | 90% | 66% | 66%

— ChEMBL document CHEMBL1157539, “Thousands of chemical starting points for antimalarial lead identification” (Nature, 2010)
